A short description of test [1]: qHTS to identify inhibitors of the type 1 interferon - major histocompatibility complex class I in skeletal muscle: primary screen against the NCATS Mechanism Interrogation Plate v5.0 (MIPE) Libary (AID 1347411). Also: nearly all actives have a fitted effect of over 65% in size. Also: potency is read from the fitted curve at half-maximal effect. In short, it runs like this: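 HLA-B HiBit myoblasts, dexamethasone-free medium + 4 ng/ml IFN-b, 24 h compound, 11-pt 1:3 from 46 uM final. Readout: Nano-Glo HiBiT lytic luminescence after 10 min lysis, RT.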

For test [2], the target named is Protein phosphatase 1D (Homo sapiens) (UniProt O15297). Briefly: RapidFire Mass Spectrometry qHTS Assay for Modulators of WT P53-Induced Phosphatase 1 (WIP1) (AID 1347424).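 Also: amount of dephosphorylated VEPPL-S-QETFS peptide product formed by WIP1.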 Also: potency is read from the fitted curve at half-maximal effect. In short, it runs like this: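 RapidFire mass spectrometry measured dephosphorylated peptide after 5 min room-temperature reaction of 2 uM VEPPL-pS-QETFS with 10 nM WIP1 (50 mM Tris-HCl pH 7.5, 30 mM MgCl2, 0.1 mM EGTA, BSA), following 1 hr compound preincubation; 1 uM isotope-labelled product standard.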
Sequence of Protein phosphatase 1D (Homo sapiens) (O15297 whole entry, looked up): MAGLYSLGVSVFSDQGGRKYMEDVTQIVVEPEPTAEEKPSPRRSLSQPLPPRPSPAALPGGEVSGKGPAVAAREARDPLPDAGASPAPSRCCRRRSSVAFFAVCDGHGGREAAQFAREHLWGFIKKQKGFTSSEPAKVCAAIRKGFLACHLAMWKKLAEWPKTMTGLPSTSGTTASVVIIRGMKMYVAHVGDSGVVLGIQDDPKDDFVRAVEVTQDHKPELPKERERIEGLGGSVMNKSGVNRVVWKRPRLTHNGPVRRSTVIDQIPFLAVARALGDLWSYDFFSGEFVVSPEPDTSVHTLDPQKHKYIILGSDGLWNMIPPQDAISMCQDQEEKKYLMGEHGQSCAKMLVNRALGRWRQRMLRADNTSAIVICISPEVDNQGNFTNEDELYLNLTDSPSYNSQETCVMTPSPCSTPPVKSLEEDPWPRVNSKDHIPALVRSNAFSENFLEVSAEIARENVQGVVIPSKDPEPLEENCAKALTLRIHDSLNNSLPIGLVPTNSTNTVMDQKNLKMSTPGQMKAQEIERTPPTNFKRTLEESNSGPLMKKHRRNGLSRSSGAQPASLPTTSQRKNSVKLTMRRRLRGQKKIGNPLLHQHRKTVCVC
A general note: Quantitative high-throughput screening tests each substance at several concentrations.

Test [3] is described as follows: Validation qHTS assay for inhibitors of Activation Induced Cytidine Deaminase (AID): UDG Counterscreen signal (AID 1347427). Also: 0% is about no effect. In short, it runs like this:
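Fluorescence at 560 nm excitation, 665 nm emission reports UDG signal after 250 mM NaOH (2x) addition and 30 min. Enzymes (AID 1 uM, UDG 2 U/mL, at 4/3x) preincubated 10 min with compound, then 4 h with 4x 250 nM DJC20/DJC23 substrate at room temperature.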

For test [4], the target named is Single-stranded DNA cytosine deaminase (Homo sapiens) (UniProt Q9GZX7). Briefly: Validation qHTS assay for inhibitors of Activation Induced Cytidine Deaminase (AID): AID signal (AID 1347429). Also: % is scaled to controls: 0 for no effect and ±100 for the full control effect. The method, boiled down: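 AID+UDG coupled FRET deamination; cpds up to 114 uM final; DJC20/DJC23 substrate, 4 hr RT; NaOH stop, 30 min RT; read Ex 540/Em 590.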
Sequence of Single-stranded DNA cytosine deaminase (Homo sapiens) (Q9GZX7 whole entry, looked up): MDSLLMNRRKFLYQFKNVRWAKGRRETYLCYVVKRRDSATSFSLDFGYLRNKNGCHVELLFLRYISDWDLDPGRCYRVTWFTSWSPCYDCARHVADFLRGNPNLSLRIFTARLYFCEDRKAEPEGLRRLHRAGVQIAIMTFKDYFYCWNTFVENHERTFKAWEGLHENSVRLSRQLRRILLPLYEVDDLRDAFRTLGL
Test [5] in a line: Primary qHTS for inhibitors of La Crosse Virus (LACV) - induced cell death in SH-SY5Y cells (AID 1508616).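 Also: top concentration of the series differs between compounds; 0% = infected DMSO wells and 100% = uninfected DMSO wells; higher means more rescue of cells from virus-induced death.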 The method, boiled down:
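Cytopathicity rescue screen: compounds pinned onto SH-SY5Y cells, which are then infected with LACV (MOI 0.01) and held 6 days at 37C. Percent activity is scaled between infected DMSO control and uninfected DMSO control.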

For test [6], the target named is Calcium and integrin-binding protein 1 (Homo sapiens) (UniProt Q99828). Briefly: Validation qHTS for Identification of Calcium Integrin Binding protein 1 (CIB1) Competitor (AID 1508618). Also: potency is read from the fitted curve at half-maximal effect. In short, it runs like this: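 Displacement of FITC-alphaIIb peptide (100 nM) from CIB1-GST (1 uM) is monitored by polarization in quantitative HTS format; buffer carries 5 mM CaCl2 and 125 mM NaCl at pH 7.4, incubations are at room temperature.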
Sequence of Calcium and integrin-binding protein 1 (Homo sapiens) (Q99828 whole entry, looked up): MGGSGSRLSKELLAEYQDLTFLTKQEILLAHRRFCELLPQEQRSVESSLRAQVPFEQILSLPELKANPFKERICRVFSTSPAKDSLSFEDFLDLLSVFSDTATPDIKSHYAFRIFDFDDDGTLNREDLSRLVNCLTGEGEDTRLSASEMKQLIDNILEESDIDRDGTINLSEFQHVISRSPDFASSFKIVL

Test [7] in a line: Counterscreen qHTS for small molecule stabilizers of the endoplasmic reticulum resident proteome: GLuc-NoTag assay (AID 1508627).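 Also: SH-SY5Y cells given compound then 100 nM thapsigargin to empty ER calcium; series mostly up to about 76 µM; 0% = thapsigargin alone and -100% = DMSO vehicle control.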 In short, it runs like this:
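Counterscreen line: SH-SY5Y-GLuc-NoTag cells, treated with compound 19 hr before a 4 hr, 100 nM thapsigargin calcium depletion. Secreted Gaussia luciferase in the medium was measured by luminescence after coelenterazine was added (0.07x final), with cells unlysed.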
(Counterscreens check selectivity or assay interference.)

Test [8] in a line: Confirmatory qHTS for small molecule stabilizers of the endoplasmic reticulum resident proteome: Secreted ER Calcium Modulated Protein (SERCaMP) assay (AID 1508628). Also: potency is read from the fitted curve at half-maximal effect; nearly all actives have a fitted effect of over 40% in size. In short, it runs like this: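 GLuc-SERCaMP-expressing SH-SY5Y cells, pretreated 16 h with compound, are challenged with thapsigargin to empty ER calcium stores; after 4 h, coelenterazine is added directly to the medium and luminescence is imaged.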

Test [9] in a line: Cell Viability qHTS for small molecule stabilizers of the endoplasmic reticulum resident proteome (AID 1508629).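 Also: human SH-SY5Y neuroblastoma cells carrying the GLuc-SERCaMP reporter; compound exposure about 46 h in total before the viability read; % is scaled to controls: 0 for no effect and ±100 for the full control effect.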 To be noted: cell viability counter-screen, 100 nM thapsigargin for final 4 h.
A short description of test [10]: Primary qHTS for small molecule stabilizers of the endoplasmic reticulum resident proteome: Secreted ER Calcium Modulated Protein (SERCaMP) assay (AID 1508630). Also: potency is read from the fitted curve at half-maximal effect. The method, boiled down:
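The SH-SY5Y reporter protocol was run at 3 concentrations up to 38.3 uM (primary) or 11 concentrations (follow-up): 16 h compound, 100 nM thapsigargin for 4 h, then extracellular luciferase luminescence.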

A short description of test [11]: A High-Content qHTS Against Drug Library for the Identification of Small Molecules that Inhibit DYT1 Early Onset Primary Dystonia-Associated Cell Pathology (AID 1645839; calls by dose curve; also: series mostly up to about 46 µM). In short, it runs like this:
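High-content imaging quantified EGFP-TorsinA mislocalization in HEK293-derived cells inducibly expressing DYT1 mutant torsinA, after 48 h exposure to compound given together with tetracycline induction. Cell count served as a toxicity channel alongside %pathology.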

The target of test [12] is Cytochrome P450 2D6 (Homo sapiens) (UniProt P10635). Briefly: Cytochrome P450 family 2 subfamily D member 6 (CYP2D6) small molecule antagonists: luciferase biochemical (cell-free) qHTS assay (AID 1645840; active = well fitted curve in the direction sought with a large enough effect in the repeat runs; an effect the other way counts as inactive or inconclusive; also: nearly all actives have a fitted effect of over 55% in size; also: potency is read from the fitted curve at half-maximal effect). In short, it runs like this: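 P450-Glo CYP2D6 system: proluciferin substrate converted by enzyme to luciferin, read by luminescence proportional to activity. Enzyme-substrate mix with compound 10 min at room temperature, then NADPH regeneration 1 h before detection reagent.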
Sequence of Cytochrome P450 2D6 (Homo sapiens) (P10635 whole entry, looked up): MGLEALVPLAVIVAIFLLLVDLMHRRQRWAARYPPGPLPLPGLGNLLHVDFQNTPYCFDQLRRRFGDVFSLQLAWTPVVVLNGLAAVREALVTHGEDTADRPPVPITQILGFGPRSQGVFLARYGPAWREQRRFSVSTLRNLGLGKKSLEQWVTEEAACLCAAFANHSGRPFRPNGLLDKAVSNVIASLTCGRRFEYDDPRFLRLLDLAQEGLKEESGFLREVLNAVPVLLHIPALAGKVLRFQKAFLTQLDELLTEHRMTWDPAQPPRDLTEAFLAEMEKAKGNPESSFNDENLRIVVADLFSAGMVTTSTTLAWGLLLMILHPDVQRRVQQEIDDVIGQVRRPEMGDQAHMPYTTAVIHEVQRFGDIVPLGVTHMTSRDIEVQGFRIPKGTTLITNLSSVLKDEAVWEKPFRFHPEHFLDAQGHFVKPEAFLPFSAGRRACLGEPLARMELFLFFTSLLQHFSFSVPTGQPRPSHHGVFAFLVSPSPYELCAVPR

In test [13] the target is Cytochrome P450 2C9 (Homo sapiens) (UniProt P11712). Briefly: Cytochrome P450 family 2 subfamily C member 9 (CYP2C9) small molecule antagonists: luciferase biochemical (cell-free) qHTS assay (AID 1645842; active = well fitted curve in the direction sought with a large enough effect in the repeat runs; an effect the other way counts as inactive or inconclusive; also: nearly all actives have a fitted effect of over 55% in size; also: potency is read from the fitted curve at half-maximal effect). In short, it runs like this: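 P450-Glo CYP2C9 system: proluciferin substrate with enzyme in mix containing 0.4% BSA, 10 min at room temperature, then NADPH regeneration solution added and incubated 1 h at 37C. Detection reagent stopped reaction; luminescence read after 20 min as RLU.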
Sequence of Cytochrome P450 2C9 (Homo sapiens) (P11712 whole entry, looked up): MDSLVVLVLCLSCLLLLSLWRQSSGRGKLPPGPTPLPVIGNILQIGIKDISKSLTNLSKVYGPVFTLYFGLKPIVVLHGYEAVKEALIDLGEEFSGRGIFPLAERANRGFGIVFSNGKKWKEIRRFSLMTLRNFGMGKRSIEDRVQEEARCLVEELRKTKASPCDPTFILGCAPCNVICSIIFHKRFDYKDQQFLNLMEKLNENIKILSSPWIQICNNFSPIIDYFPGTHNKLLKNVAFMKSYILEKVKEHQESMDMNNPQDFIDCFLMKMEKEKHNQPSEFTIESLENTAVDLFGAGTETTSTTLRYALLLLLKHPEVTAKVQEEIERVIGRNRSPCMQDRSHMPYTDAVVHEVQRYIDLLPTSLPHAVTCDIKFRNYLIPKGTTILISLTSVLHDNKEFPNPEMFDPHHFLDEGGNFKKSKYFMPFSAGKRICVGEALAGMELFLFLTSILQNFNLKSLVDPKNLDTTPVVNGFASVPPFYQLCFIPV

The target in a further test is Papain (Carica papaya) (UniProt P00784). Briefly: Primary qHTS assay for inhibitors of the protease papain (AID 1645873).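 Also: papain turnover of Z-FR-AMC read as the AMC fluorescence gain over 10 min.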 Also: potency is read from the fitted curve at half-maximal effect.
Sequence of Papain (Carica papaya) (P00784 whole entry, looked up, the tested form may be a part): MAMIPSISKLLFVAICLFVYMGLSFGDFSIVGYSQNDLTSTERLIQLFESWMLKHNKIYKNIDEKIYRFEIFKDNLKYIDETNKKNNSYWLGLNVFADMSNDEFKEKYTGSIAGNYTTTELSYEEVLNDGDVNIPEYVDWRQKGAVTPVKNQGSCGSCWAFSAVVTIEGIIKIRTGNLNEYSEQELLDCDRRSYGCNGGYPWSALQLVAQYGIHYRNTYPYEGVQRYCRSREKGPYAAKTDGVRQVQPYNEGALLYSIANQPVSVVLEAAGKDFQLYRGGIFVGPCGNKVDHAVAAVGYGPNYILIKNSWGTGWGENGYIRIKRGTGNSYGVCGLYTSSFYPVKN
Test [14] in a line: Primary qHTS for inhibitors of nuclear receptor binding SET domain protein 2 (NSD2) in an isogenic RCH-ACV NSD2 p.E1099K mutant (9B) (AID 1645876). Also: nearly all actives have a fitted effect of over 70% in size. Also: potency is read from the fitted curve at half-maximal effect.
Test [15] concerns the target Calcium and integrin-binding protein 1 (Homo sapiens) (UniProt Q99828). Briefly: Primary qHTS for Identification of Calcium Integrin Binding Protein 1 (CIB1) Competitor (AID 1508620).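 Also: GST tagged CIB1 binding a fluorescein labelled alphaIIb integrin peptide tracer; top concentration of the series differs between compounds; % is scaled to controls: 0 for no effect and ±100 for the full control effect.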 The method, boiled down: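 CIB1-GST (1 uM final) and compound incubated 15 min at room temperature before adding FITC-alphaIIb peptide tracer (100 nM final). Competition for binding read by fluorescence polarization (ex 480, em 540) after another 15 min at room temperature.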

Test [16] has as its target Protein phosphatase 1D (Homo sapiens) (UniProt O15297). Briefly: Rhodamine-PBP qHTS Assay for Modulators of WT P53-Induced Phosphatase 1 (WIP1) (AID 1347425). Also: % of control where 0% means no effect. The method, boiled down:
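5 nM WIP1 + 10 uM Rh-PBP, 50 mM Tris pH 7.5, 30 mM MgCl2, 1 mM TCEP, 0.1 mM EGTA, BSA; cpds pinned, 1 hr RT; + 10 uM phosphopeptide; fluorescence 1-min reads x 11 min; delta = f1 - f0.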

For test [17], the target named is Calcium and integrin-binding protein 1 (Homo sapiens) (UniProt Q99828). Briefly: Confirmatory qHTS for Identification of Calcium Integrin Binding Protein 1 (CIB1) Competitor (AID 1508617). Also: potency is read from the fitted curve at half-maximal effect; nearly all actives have a fitted effect of over 65% in size. In short, it runs like this: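 Confirmatory qHTS measures displacement of a FITC-alphaIIb peptide (100 nM) from CIB1-GST (1 uM) by fluorescence polarization. Calcium-containing HEPES buffer, pH 7.4; two 15 min room-temperature incubations.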

Where “and” joins values, the source holds several entries; their conditions need not be identical. Identical values can stand only once. Values without a mark were called inactive. Results filed as inconclusive are left out. Calls of active or inactive are those of the source. Unless noted, calls follow the shape of the dose curve; as a rule, active = well fitted curve in the direction sought with a large enough effect; inconclusive = small, poorly fitted or top-dose-only effect, or another doubt; inactive = no such curve, though single readings can be large; an effect the other way counts as inactive or inconclusive.

On to `OC(CCN1CCCCC1)(c1ccccc1)C1CC2C=CC1C2` (stereo unspecified), for which the Potency result in test [1], in test [2], in [4], in test [6], in test [7] and in [11] was “inactive” each time. Further, the Potency result (in test [13]; in the test with Papain (Carica papaya); in test [14]) was “inactive” each time. Further, the molecule was called inactive in [3] and in test [5]. Moreover, the Potency in [8] was 15.8 µM (active) and 22.4 µM (active); in test [10] it was 10 µM (active); in test [12], 1.23 µM (active). Also, the max response in test [9] was 24.4%.

Consider `NS(=O)(=O)c1cc2c(cc1Cl)NC=NS2(=O)=O`, for which the Potency result (in test [1]; in [2]; in test [4]; in test [6]; with Papain (Carica papaya); in test [14]) was “inactive” each time. Moreover, the molecule was classed as inactive in test [3], in test [5] and in test [15].

For `NNCCc1ccccc1`, the Potency result in test [1], in [2], in test [4], in [6], in [10] and in test [11] was “inactive” throughout. In addition, the Potency entry (with Papain (Carica papaya); in [14]) was “inactive” each time. Further, the call in test [5] and in [15] was inactive. Also, in test [12], the Potency was 5.49 µM (active).

Turning to `O=NN(CCCl)C(=O)NCCCl`, the Potency result (in test [1]; in [2]; in test [4]; in [6]; in [10]; with Papain (Carica papaya)) was “inactive” in each case. Moreover, the Potency entry in test [14] was “inactive”. For the same molecule, the molecule was called inactive in test [3], in test [5] and in [15].

In the case of `CC(C)(C)NCC(O)c1ccc(O)c(CO)c1` (stereo unspecified), the Potency result in [1], in test [2], in test [4], in test [6], in [11] and in test [12] was “inactive” each time. The Potency entry (in test [13]; in the test with Papain (Carica papaya); in test [14]) was “inactive” throughout. Also, the molecule was classed as inactive in test [16], in [3], in [5] and in [15].

As for `Cc1ccc(N(CC2=NCCN2)c2cccc(O)c2)cc1`, the Potency entry in [1], in test [2], in test [4], in [7], in test [10] and in [11] was “inactive” throughout. The Potency entry (in [13]; in the test with Papain (Carica papaya); in [14]) was “inactive” in each case. Besides, the outcome in test [3] and in test [5] was inactive. Also, the Potency in test [12] was 0.309 µM (active).

On to `Cc1oncc1C(=O)Nc1ccc(C(F)(F)F)cc1`, for which the Potency is 18.6 µM (active) in test [1]; 13.8 µM (active) in test [13]; 10.6 µM (active) and 16.6 µM (active) in test [14]. Besides, the Potency entry (in test [2]; in [4]; in test [6]; in test [11]; with Papain (Carica papaya)) was “inactive” throughout. Further, the result in test [3], in [5] and in [15] was inactive.

With `Cc1cn[nH]c1`, the Potency entry in test [1], in test [2], in test [4], in test [6], in [10] and in test [11] was “inactive” in each case. Also, the Potency entry (in the test with Papain (Carica papaya); in [14]) was “inactive” each time. For the same molecule, the result in test [3], in test [5] and in test [15] was inactive.

Take `Cc1cc2c(C(C)C)c(O)c(O)c(C=O)c2c(O)c1-c1c(C)cc2c(C(C)C)c(O)c(O)c(C=O)c2c1O`: the Potency in [1] is 23.4 µM (active); in test [2], 3.98 µM (active); in test [17] it was 3.16 µM (active) and 28.2 µM (active); in [6] it was 22.4 µM (active); with Papain (Carica papaya), 12.6 µM (active); in test [14], 10.5 µM (active). The call in test [3] and in test [5] was inactive. Moreover, the Potency entry in test [10] was “inactive”.

In the case of `O=C1CCC(N2C(=O)c3ccccc3C2=O)C(=O)N1` (stereo unspecified), the Potency entry in [1], in test [2], in test [4], in test [6], in test [10] and in test [11] was “inactive” in each case. For the same molecule, the Potency entry (in test [13]; in the test with Papain (Carica papaya); in test [14]) was “inactive” in each case. Moreover, the call in test [3] and in test [5] was inactive. The Potency in [12] is 15.5 µM (active).

With `O=c1[nH]cnc2[nH]ncc12`, the Potency result in test [1], in test [2], in [4], in test [6], in test [10] and in test [11] was “inactive” throughout. Moreover, the Potency entry (in test [12]; in test [13]; with Papain (Carica papaya); in test [14]) was “inactive” in each case. Further, the molecule was called inactive in [3], in test [5] and in [15].

For the molecule `CN1CCN(CCCN2c3ccccc3Sc3ccc(C(F)(F)F)cc32)CC1`, the Potency entry (in test [1]; in [2]; in [4]; in test [10]; in the test with Papain (Carica papaya)) was “inactive” throughout. Besides, the molecule was called inactive in test [16], in [3] and in test [5]. Besides, the Potency in test [14] is 18.8 µM (active) and 16.6 µM (active).

In the case of `CCn1cc(C(=O)O)c(=O)c2cc(F)c(N3CCNC(C)C3)c(F)c21` (stereo unspecified), the Potency result in test [1], in test [2], in [4], in [6], in test [11] and in test [12] was “inactive” each time. Also, the Potency entry in [13] and in [14] was “inactive” in each case. The molecule was called inactive in test [16], in test [3], in [5] and in test [15]. The Potency with Papain (Carica papaya) was 15.8 µM (active).

As for `CCCC(CCC)C(=O)O`, the Potency result in [1], in test [2], in [4], in test [6], in test [11] and in test [12] was “inactive” each time. Also, the Potency result (in [13]; with Papain (Carica papaya); in test [14]) was “inactive” throughout. The outcome in test [3] and in [5] was inactive.

For `N[C@@H]1CONC1=O`, the Potency entry in test [1], in test [2], in [4], in test [6], in test [11] and in test [12] was “inactive” throughout. Moreover, the Potency result (in test [13]; with Papain (Carica papaya); in [14]) was “inactive” in each case. The result in test [3] and in [5] was inactive.

Take `COc1ccc(COc2cc3oc(=O)c4cc(C(C)O)ccc4c3cc2OC)cc1` (stereo unspecified): the Potency entry in test [1] is “inactive”.

Source of the values: PubChem BioAssay (NCATS).
